Results filed as inconclusive are left out. Calls of active or inactive are those of the source. Unless noted, the call rests on the fitted dose curve; in most records, active means well fitted curve in the direction sought with a large enough effect; inconclusive means small, poorly fitted or top-dose-only effect, or another doubt; inactive means no such curve, though single readings can be large; an effect the other way counts as inactive or inconclusive.

The values that follow come from PubChem BioAssay (NCATS).

Test [1] concerns the target Tyrosine-protein kinase Yes (Homo sapiens) (UniProt P07947). Briefly: qHTS for small molecule inhibitors of Yes1 kinase: Primary Screen (AID 686947). Further: nearly all actives have a fitted effect of over 60% in size. Further: potency means the concentration at half of the fitted maximal effect. In short, it runs like this:
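ADP-Glo luminescence readout; final 4 nM Yes1, 0.1 mM ATP, 0.3 mg/mL poly(E4Y), Tris pH 7.5, MgCl2, DTT, Brij-35. 20 min compound preincubation, 60 min reaction at RT. Normalized to DMSO wells with and without enzyme.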

Test [2] is described as follows: qHTS for small molecule inhibitors of Yes1 kinase: Counter Assay (AID 686950).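 Further: no kinase present so only ADP-Glo detection of a fixed ADP amount is tested; luminescence from ADP-Glo reporting ADP in a fixed ATP and ADP mixture; 0% = DMSO wells with ATP plus ADP and -100% = ATP-only wells without ADP.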 The gist of the method:
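Luminescence read-out from ADP-Glo quantifies a fixed ADP amount (0.02 mM ADP with 0.08 mM ATP) after 60 min at room temperature; signal is normalized between DMSO wells with ATP/ADP and with 0.1 mM ATP alone.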

The nature of test [3]: qHTS Assay for Identifying Gametocytocidal Compounds (AID 743244). Further: potency means the concentration at half of the fitted maximal effect.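 On max response: on the % scale 0 is the no-effect control and ±100 the full control effect; actives lower the fluorescent signal which means gametocytes are killed.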 The conditions noted are these: P. falciparum 3D7 stage III-V gametocytes, alamarBlue, 72 h; max response: stronger effect = lower value. The gist of the method: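 In this qHTS viability screen, late-stage 3D7 gametocytes are incubated with compound for 72 h, then with alamarBlue for 24 h; reduced resorufin fluorescence marks killing.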

A short description of test [4]: qHTS profiling for inhibitors of Plasmodium falciparum (3D7) proliferation (AID 743322; call rule not given here;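 further: infected erythrocytes exposed to compound for 72 h before lysis; 100% = DMSO vehicle wells and 0% = 0.29 µM artemisinin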). The conditions noted are these: P. falciparum 3D7 proliferation; at 28.7 µM (top of the series) unless noted. In short, it runs like this:
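Erythrocytes infected with P. falciparum (0.3% parasitemia, 2.5% hematocrit) incubated with compounds 72 h at 37 C, 5% CO2. Lysis with saponin/Triton buffer containing SYBR Green I, overnight at room temperature in the dark; DNA fluorescence (485/535 nm) normalised to 0.29 uM artemisinin and DMSO.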

A short description of test [5]: qHTS profiling for inhibitors of Plasmodium falciparum (DD2) proliferation (AID 743323; call rule not given here). Conditions: lower = more inhibition; at 28.7 µM (top of the series) unless noted. In short, it runs like this:
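Parasite proliferation measured via DNA-dye fluorescence, as uninfected erythrocytes lack DNA. Cultures at 0.3% parasitemia and 2.5% hematocrit incubated 72 h with compound; signal scaled between vehicle and 0.29 uM artemisinin wells.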

Sequence of Tyrosine-protein kinase Yes (Homo sapiens) (P07947 whole entry, looked up): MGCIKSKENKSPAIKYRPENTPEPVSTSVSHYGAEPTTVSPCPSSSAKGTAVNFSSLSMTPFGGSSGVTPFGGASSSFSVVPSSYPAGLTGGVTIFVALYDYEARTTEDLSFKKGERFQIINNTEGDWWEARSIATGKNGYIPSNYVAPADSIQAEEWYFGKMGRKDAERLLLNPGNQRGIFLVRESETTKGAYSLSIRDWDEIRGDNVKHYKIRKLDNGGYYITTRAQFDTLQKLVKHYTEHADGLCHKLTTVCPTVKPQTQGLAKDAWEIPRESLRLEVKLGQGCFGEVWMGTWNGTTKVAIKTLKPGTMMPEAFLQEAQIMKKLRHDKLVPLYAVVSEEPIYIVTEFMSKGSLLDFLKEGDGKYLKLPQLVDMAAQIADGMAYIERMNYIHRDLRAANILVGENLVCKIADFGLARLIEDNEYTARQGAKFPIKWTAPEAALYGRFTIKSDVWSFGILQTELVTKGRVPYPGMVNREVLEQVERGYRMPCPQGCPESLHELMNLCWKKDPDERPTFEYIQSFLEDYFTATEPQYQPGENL

For the compound `CNC(=O)c1cc(Oc2ccc(NC(=O)Nc3ccc(Cl)c(C(F)(F)F)c3)c(F)c2)ccn1`, the Potency in test [1] is 4.87 µM (active). The compound was classed as inactive in test [2]. The max response in test [3] is 21.4% (inactive). In addition, in test [4], the remaining parasite growth % (stronger effect = lower value) was determined as 1.04%. The activity, percent of control in test [5] amounted to 5.46%.
Regarding `COc1ccc(CCN(C)CCCOc2ccc(S(=O)(=O)c3[nH]c4ccccc4c3C(C)C)cc2)cc1OC`, the Potency result in test [1] was “inactive”. Moreover, the outcome in test [2] was inactive. The remaining parasite growth % (stronger effect = lower value) in test [4] was -1%. Moreover, the activity, percent of control in test [5] is 1.03%.
Regarding `CCCCn1c(=O)n(Cc2ccccc2F)c(=O)c2[nH]c(Cc3ccc(NC(C)=O)cc3)nc21`, in test [1], the Potency result was “inactive”. For the same compound, the result in test [2] was inactive. The max response in test [3] is 66.3% (inactive). Further, the remaining parasite growth % (stronger effect = lower value) in test [4] amounted to 71.1%. Further, in test [5], the activity, percent of control was determined as 63.7%.
For `CCC(=O)N1CCN(c2ccc(-n3c(=O)ccc4cnc5ccc(-c6cnc7ccccc7c6)cc5c43)cc2C(F)(F)F)CC1`, the Potency result in test [1] was “inactive”. Also, the outcome in test [2] was inactive. Also, the Potency in test [3] was 5.26 µM (active). The remaining parasite growth % (stronger effect = lower value) in test [4] came out at 4.73%. Besides, the activity, percent of control in test [5] was 15.4%.
`COC(=O)Nc1ccc(-c2nc(N3CCOCC3)c3cnn(C4CCN(C(=O)OC)CC4)c3n2)cc1`: the Potency entry in test [1] was “inactive”. The result in test [2] was inactive. In addition, in test [3], the max response is 6.16% (inactive). Moreover, the remaining parasite growth % (stronger effect = lower value) in test [4] turned out to be 3.29%. Besides, the activity, percent of control in test [5] amounted to 7.64%.
Turning to `COc1c(C)cnc(Cn2cnc3c(Cl)nc(N)nc32)c1C`, the Potency result in test [1] is “inactive”. Besides, the compound was classed as inactive in test [2]. For the same compound, the Potency in test [3] was 23.5 µM (active). Moreover, in test [4], the remaining parasite growth % (stronger effect = lower value) turned out to be 40.5%. Moreover, in test [5], the activity, percent of control worked out at 31.4%.
For the compound `CC(C)C[C@H](NC(=O)c1cc2ccccc2s1)C(=O)N1CCN(C(=O)[C@H](CO)NS(=O)(=O)c2ccc(Cl)cc2Cl)CC1`, the Potency result in test [1] is “inactive”. Further, in test [2], the result was inactive. Also, the max response in test [3] is 4.85% (inactive). Moreover, in test [4], the remaining parasite growth % (stronger effect = lower value) was 17.9%. Further, in test [5], the activity, percent of control worked out at 27.2%.
Regarding `CCCCc1ccc(NS(=O)(=O)c2ccc(C)c(C(=O)N3CCN(c4cccc(C)c4C)CC3)c2)cc1`, the Potency result in test [1] was “inactive”. The call in test [2] was inactive. For the same compound, the max response in test [3] was 17% (inactive). For the same compound, the remaining parasite growth % (stronger effect = lower value) in test [4] came out at 37.4%. Also, in test [5], the activity, percent of control amounted to 96.6%.
Turning to `O=C1Nc2ccc(I)cc2C1=Cc1cc(Br)c(O)c(Br)c1`, in test [1], the Potency is 5.82 µM (active). Further, the outcome in test [2] was inactive.
Regarding `Cc1c(C(=O)Nc2ccc(N3C[C@@H](C)O[C@@H](C)C3)nc2)cccc1-c1ccc(OC(F)(F)F)cc1`, in test [1], the Potency entry is “inactive”. The compound was called inactive in test [2]. Also, in test [3], the max response was 0.51% (inactive). The remaining parasite growth % (stronger effect = lower value) in test [4] came out at 72.2%. In addition, in test [5], the activity, percent of control was determined as 72.3%.
With `COc1nc(C)cnc1NS(=O)(=O)c1cccnc1-c1ccc(-c2nnco2)cc1`, the Potency entry in test [1] was “inactive”. For the same compound, the compound was called inactive in test [2]. The max response in test [3] is 18.4% (inactive). For the same compound, in test [4], the remaining parasite growth % (stronger effect = lower value) is 63.7%. In addition, the activity, percent of control in test [5] was 88%.
For the compound `Cn1cc(-c2ccc3nnc(Sc4ccc5ncccc5c4)n3n2)cn1`, in test [1], the Potency result was “inactive”. In test [2], the outcome was inactive. For the same compound, in test [3], the max response is -16.9% (inactive). Besides, the remaining parasite growth % (stronger effect = lower value) in test [4] stood at 74.3%. For the same compound, the activity, percent of control in test [5] amounted to 95.2%.
Regarding `NC(=O)c1ccc(N(C(N)=O)c2c(F)cccc2F)nc1-c1ccc(F)cc1F`, the Potency entry in test [1] is “inactive”. Further, the compound was classed as inactive in test [2]. Further, in test [3], the max response is 15.2% (inactive). The remaining parasite growth % (stronger effect = lower value) in test [4] worked out at 84.7%. In test [5], the activity, percent of control was determined as 83.3%.
Take `CCOC(=O)[C@@H](N)CCC(=O)N[C@@H](CSCc1ccccc1)C(=O)N[C@@H](C(=O)OCC)c1ccccc1`: the Potency result in test [1] is “inactive”. Moreover, the outcome in test [2] was inactive. In addition, the remaining parasite growth % (stronger effect = lower value) in test [4] came to 51.1%. For the same compound, the activity, percent of control in test [5] turned out to be 92%.
Consider `COc1cc2ncn(-c3cc(OCc4ccccc4S(C)(=O)=O)c(C#N)s3)c2cc1OC`, for which the Potency in test [1] was 0.232 µM (active). In addition, in test [2], the outcome was inactive.
Consider `COc1cc2c(cc1OC)CC(=O)N(CCCN(C)C[C@H]1Cc3cc(OC)c(OC)cc31)CC2`, for which the Potency result in test [1] was “inactive”. Further, the result in test [2] was inactive. Also, the max response in test [3] is -6.61% (inactive). The remaining parasite growth % (stronger effect = lower value) in test [4] came out at 105%. In addition, the activity, percent of control in test [5] came out at 102%.
Turning to `CCC=CC[C@H]1C(=O)CC[C@@H]1CC(=O)OC`, the Potency result in test [1] is “inactive”. The call in test [2] was inactive. In addition, the max response in test [3] is 12% (inactive). Moreover, in test [4], the remaining parasite growth % (stronger effect = lower value) came to 94.5%. For the same compound, the activity, percent of control in test [5] worked out at 93.1%.
In the case of `COc1cccc(OC)c1-c1cc(C(=O)NC2(C(=O)O)C3CC4CC(C3)CC2C4)nn1-c1ccnc2cc(Cl)ccc12` (centres undefined), the Potency entry in test [1] was “inactive”. The call in test [2] was inactive. Moreover, the max response in test [3] is 42.4% (inactive). Besides, in test [4], the remaining parasite growth % (stronger effect = lower value) stood at 23.7%. Further, in test [5], the activity, percent of control was 56.1%.
`CC(C)(C)c1[nH]cnc1C=c1[nH]c(=O)c(=Cc2ccccc2)[nH]c1=O`: the Potency result in test [1] is “inactive”. Also, the outcome in test [2] was inactive. The max response in test [3] was -26.5% (inactive).
On to `COc1ccc2c(c1)CC[C@H]1[C@@H]2CC[C@]2(C)[C@@H](NCCCCCCN3C(=O)C=CC3=O)CC[C@H]12`, for which the Potency result in test [1] is “inactive”. The compound was classed as inactive in test [2].
In the case of `COc1cc2nccc(Oc3ccc(NC(=O)Nc4cc(C)on4)c(Cl)c3)c2cc1OC`, the Potency in test [1] was 0.772 µM (active). For the same compound, the compound was called inactive in test [2]. The max response in test [3] was 19.1% (inactive). The remaining parasite growth % (stronger effect = lower value) in test [4] came to 62.8%. In addition, the activity, percent of control in test [5] was 62%.
Turning to `O=C(O)c1ccc(O)c2ncc(N3CCOCC3)cc12`, the Potency entry in test [1] was “inactive”. The call in test [2] was inactive. For the same compound, in test [4], the remaining parasite growth % (stronger effect = lower value) came out at 22.3%.
For the compound `CC(=O)Nc1cccc(-n2c(=O)n(C3CC3)c(=O)c3c(Nc4ccc(I)cc4F)n(C)c(=O)c(C)c32)c1`, the Potency entry in test [1] is “inactive”. Also, in test [2], the compound was called inactive. Moreover, the remaining parasite growth % (stronger effect = lower value) in test [4] is -2.85%. In addition, the activity, percent of control in test [5] is -0.291%.
On to `O=C(Nc1cccc(Cl)c1)Nc1ncc(CCNc2ncnc3ccsc23)s1`, for which the Potency result in test [1] is “inactive”. Moreover, the result in test [2] was inactive. For the same compound, the max response in test [3] is 5.02% (inactive). Further, in test [4], the remaining parasite growth % (stronger effect = lower value) amounted to 0.421%. Moreover, in test [5], the activity, percent of control amounted to 4.65%.
With `CCCCCCCCCCCCCC(=O)N[C@H](CO)[C@H](O)c1ccc([N+](=O)[O-])cc1`, in test [1], the Potency entry is “inactive”. The compound was classed as inactive in test [2]. Further, the max response in test [3] was -2.76% (inactive). In test [4], the remaining parasite growth % (stronger effect = lower value) worked out at 90.4%. Further, the activity, percent of control in test [5] amounted to 82.3%.
